Experiment [1] is described as follows: yeast TOR pathway RPL19A-GFP modulators, primary screen, cell-based, S. cerevisiae, multiplex flow cytometry (AID 1862; in the data active = percent of DMSO control GFP below about 86%;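 note: lower values mimic rapamycin by blocking the RPL19A rise seen in DMSO cells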). The following applies: S. cerevisiae RPL19A-GFP strain, flow cytometry fluorescence, 3 h; at 10 µM; stronger effect = lower value. For orientation: Flow cytometry measures light scatter and fluorescence of single cells or particles in a stream.
Experiment [2] can be described thus: modulators of MEP2-GFP levels in yeast, primary screen, S. cerevisiae, multiplex flow cytometry (AID 1867;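 active = GFP response, as percent of the DMSO control, above the screen-wide mean plus 3 SD, about 139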;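 note: median GFP channel fluorescence of barcode-gated MEP2-GFP cells measured by flow cytometry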). The following applies: S. cerevisiae MEP2-GFP strain, 3 h, at 10 µM, stronger effect = higher value, 100% means same as DMSO wells.
The nature of experiment [3]: modulators of CIT2-GFP expression in yeast, primary screen, S. cerevisiae, GFP fusion, multiplex flow cytometry (AID 1870;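 active = percent response above a set limit, the screen-wide mean plus 3 SD, cut at about 130% in these data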;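 note: barcoded CIT2-GFP strain pooled with four other GFP strains with rapamycin as positive control; median GFP fluorescence per well over plate mean of DMSO wells so 100% = DMSO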). The following applies: 3 h, at 10 µM, stronger effect = higher value.
Experiment [4] in a line: modulators of LAP4-GFP expression in yeast, primary screen, S. cerevisiae, multiplex flow cytometry (AID 1873;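 active = GFP signal, as percent of the solvent control, above the screen mean plus 3 SD, about 149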). The conditions noted are these: 3 h, at 10 µM, stronger effect = higher value.
The nature of experiment [5]: modulators of AGP1-GFP expression in yeast TOR pathway, primary screen, cell-based, multiplex flow cytometry, S. cerevisiae (AID 1887;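 active = GFP signal above the screen-wide mean plus 3 SD, that is over about 124.5% of the solvent control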;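 note: AGP1-GFP fusion strain of S. cerevisiae within a five-strain barcoded multiplex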). The following applies: 3 h, at 10 µM, stronger effect = higher value.
Experiment [6] in a line: inhibitors of CD8+ T cell-vesicle binding, pilot screen, LFA-1/ICAM-1 modulator project, MLPCN validation set, flow cytometry (AID 2523;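 active = response below a set limit, under 55% cells CD8-positive and vesicle-bound, and CD8 cells' 90th-percentile brightness under 279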;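 for vesicle binding response: mean PE anti-B7-1 fluorescence of CD8+ cells relative to row control; 100% = QL9-loaded vesicles with DMSO vehicle in the same plate row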). The following applies: 2C mouse CD8+ T cells, at 7 µM, stronger effect = lower value; double positive events: measured here: CD8+/vesicle+ event percentage.
The target of experiment [7] is Integrin beta-1 (Homo sapiens) + Integrin alpha-4 (Homo sapiens) (UniProt P13612+P05556). Nature of the experiment: inhibition of HUTS-21 binding to VLA-4, pilot screen, VLA-4 allosteric modulator project, U937 cells, HUTS-21 mAb, flow cytometry, validation set (AID 2674;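 active = inhibition above 50%, about 3 SD of the validation set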;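 note: antibody binding induced by the VLA-4 ligand LDV present at three times its Kd; 0% = LDV ligand with antibody and no compound and 100% = antibody without LDV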). The conditions noted are these: HUTS-21 LIBS mAb binding, at 6.7 µM, stronger effect = higher value, binding induced by LDV ligand.
Integrin beta-1 (Homo sapiens) + Integrin alpha-4 (Homo sapiens), sequence (P05556 whole entry, looked up): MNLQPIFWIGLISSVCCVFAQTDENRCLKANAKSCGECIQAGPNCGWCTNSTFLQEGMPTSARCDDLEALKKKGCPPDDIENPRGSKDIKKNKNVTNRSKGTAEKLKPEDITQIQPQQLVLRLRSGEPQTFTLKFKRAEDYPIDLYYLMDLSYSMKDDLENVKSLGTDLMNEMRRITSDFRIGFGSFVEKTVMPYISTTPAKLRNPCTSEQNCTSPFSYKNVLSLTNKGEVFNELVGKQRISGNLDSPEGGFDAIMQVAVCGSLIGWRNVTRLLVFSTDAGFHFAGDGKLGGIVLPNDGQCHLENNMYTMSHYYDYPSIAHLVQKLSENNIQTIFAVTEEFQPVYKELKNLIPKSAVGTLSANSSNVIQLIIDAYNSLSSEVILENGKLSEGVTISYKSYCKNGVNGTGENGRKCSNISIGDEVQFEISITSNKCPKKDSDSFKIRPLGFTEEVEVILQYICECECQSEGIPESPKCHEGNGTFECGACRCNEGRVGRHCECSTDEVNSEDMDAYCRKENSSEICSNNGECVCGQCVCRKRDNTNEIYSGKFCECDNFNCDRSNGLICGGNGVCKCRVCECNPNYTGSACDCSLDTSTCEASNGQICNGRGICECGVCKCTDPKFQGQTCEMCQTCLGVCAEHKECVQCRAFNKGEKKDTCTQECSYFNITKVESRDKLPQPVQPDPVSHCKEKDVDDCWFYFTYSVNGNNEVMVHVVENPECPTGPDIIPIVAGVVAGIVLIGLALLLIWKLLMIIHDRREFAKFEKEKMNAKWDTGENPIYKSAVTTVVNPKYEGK
Integrin beta-1 (Homo sapiens) + Integrin alpha-4 (Homo sapiens), sequence (P13612 whole entry, looked up): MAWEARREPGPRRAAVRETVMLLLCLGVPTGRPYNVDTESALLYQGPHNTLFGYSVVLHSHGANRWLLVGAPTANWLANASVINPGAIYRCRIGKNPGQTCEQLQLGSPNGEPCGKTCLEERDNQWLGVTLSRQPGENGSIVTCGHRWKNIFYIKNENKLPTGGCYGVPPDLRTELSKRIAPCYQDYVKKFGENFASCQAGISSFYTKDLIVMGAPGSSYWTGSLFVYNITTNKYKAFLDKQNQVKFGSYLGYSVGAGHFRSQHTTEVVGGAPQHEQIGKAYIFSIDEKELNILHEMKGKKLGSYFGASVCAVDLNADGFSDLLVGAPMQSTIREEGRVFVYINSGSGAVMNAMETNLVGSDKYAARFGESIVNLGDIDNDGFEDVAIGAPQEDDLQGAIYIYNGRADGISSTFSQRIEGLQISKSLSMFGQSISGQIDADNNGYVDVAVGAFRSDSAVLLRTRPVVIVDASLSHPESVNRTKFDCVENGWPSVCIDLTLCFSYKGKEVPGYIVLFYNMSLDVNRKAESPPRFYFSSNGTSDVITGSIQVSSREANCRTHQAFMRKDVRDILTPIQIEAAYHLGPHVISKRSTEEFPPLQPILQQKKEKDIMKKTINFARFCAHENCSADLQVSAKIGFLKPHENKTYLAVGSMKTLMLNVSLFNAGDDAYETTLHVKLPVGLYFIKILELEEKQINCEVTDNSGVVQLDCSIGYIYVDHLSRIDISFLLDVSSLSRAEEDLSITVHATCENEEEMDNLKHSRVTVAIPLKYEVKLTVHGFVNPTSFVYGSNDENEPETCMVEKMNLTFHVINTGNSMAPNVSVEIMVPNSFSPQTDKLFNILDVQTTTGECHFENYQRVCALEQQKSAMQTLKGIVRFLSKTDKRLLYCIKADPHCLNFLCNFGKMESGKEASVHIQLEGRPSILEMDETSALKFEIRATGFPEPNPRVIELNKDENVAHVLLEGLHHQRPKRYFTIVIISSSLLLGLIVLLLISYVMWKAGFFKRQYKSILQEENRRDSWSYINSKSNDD

A short description of experiment [8]: superoxide lowering in aged yeast cells, pilot screen, validation compound set (AID 2706;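 active = superoxide response below 65% of plate, a cut near 3 SD across the whole screen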;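 note: yeast exposed to compound for one week at 30 degrees C before staining; 100% = mean of all compound wells on the same plate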). The conditions noted are these: S. cerevisiae aging, superoxide DHE fluorescence; at 10 µM; stronger effect = lower value.
The target of experiment [9] is Beta-adrenergic receptor kinase 1 (Homo sapiens) (UniProt P25098). In words: GRK2 binders displacing RNA aptamer, biochemical, validation, human GRK2, bead flow cytometry (AID 488806). The conditions noted are these: bead-bound GRK2, FAM-aptamer displacement, at 10 µM, stronger effect = higher value.
Beta-adrenergic receptor kinase 1 (Homo sapiens), sequence (P25098 whole entry, looked up): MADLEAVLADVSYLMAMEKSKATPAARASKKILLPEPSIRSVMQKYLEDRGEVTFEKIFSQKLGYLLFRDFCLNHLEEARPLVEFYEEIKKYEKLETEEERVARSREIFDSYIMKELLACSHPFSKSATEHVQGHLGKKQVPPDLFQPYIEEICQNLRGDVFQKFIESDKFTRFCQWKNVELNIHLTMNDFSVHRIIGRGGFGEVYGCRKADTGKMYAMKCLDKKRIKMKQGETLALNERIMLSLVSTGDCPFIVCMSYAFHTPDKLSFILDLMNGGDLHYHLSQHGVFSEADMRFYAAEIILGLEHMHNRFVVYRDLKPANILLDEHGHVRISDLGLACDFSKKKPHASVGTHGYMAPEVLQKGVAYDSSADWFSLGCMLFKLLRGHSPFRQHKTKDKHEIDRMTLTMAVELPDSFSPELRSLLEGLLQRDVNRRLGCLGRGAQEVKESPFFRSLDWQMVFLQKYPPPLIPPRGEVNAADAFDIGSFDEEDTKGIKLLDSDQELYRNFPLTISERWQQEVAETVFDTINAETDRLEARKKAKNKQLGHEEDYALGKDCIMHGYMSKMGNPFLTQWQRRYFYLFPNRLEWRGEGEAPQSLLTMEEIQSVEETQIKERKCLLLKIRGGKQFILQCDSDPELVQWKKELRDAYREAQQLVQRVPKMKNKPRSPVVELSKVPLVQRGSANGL
The target in experiment [10] is Beta-2 adrenergic receptor (Homo sapiens) (UniProt P07550). Nature of the experiment: beta2AR agonists driving receptor internalization, pilot screen, cell-based, FAP fluorogen, flow cytometry, validation set (AID 504459;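 active = percent response above 42, roughly 3 SD of non-fluorescent test compounds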;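 note: agonist-driven loss of surface beta2AR via internalization measured by FAP dye flow cytometry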). The following applies: Am2.2-beta2AR cells, FAP surface receptor flow cytometry; at 10 µM; stronger effect = higher value.
Beta-2 adrenergic receptor (Homo sapiens), sequence (P07550 whole entry, looked up): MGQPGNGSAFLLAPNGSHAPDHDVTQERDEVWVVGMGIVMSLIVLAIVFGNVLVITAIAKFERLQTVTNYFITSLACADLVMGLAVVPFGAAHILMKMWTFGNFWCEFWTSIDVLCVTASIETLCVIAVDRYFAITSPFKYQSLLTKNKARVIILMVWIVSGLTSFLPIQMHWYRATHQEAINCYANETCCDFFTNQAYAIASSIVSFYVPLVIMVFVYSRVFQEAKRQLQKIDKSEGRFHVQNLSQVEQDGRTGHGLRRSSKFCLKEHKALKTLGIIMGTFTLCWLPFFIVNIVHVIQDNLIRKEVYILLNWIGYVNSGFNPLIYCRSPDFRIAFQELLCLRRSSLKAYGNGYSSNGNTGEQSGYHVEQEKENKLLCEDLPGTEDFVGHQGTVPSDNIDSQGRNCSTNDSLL
Experiment [11] addresses AP-2 complex subunit beta (Homo sapiens) (UniProt P63010). Nature of the experiment: inhibitors of arrestin peptide binding to AP2, pilot screen, biochemical, validation set, GST-AP2 beads, flow cytometry (AID 504541;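 active = inhibition above 54%, about 3 SD of non-fluorescent compounds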;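 note: AP2 carries R879A mutation and is captured from E. coli lysate; bead-bound FITC arrestin peptide fluorescence measuring arrestin peptide binding to AP2; 0% = DMSO wells and 100% = excess unlabeled arrestin peptide control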). The conditions noted are these: FITC arrestin peptide, at 10 µM, stronger effect = higher value, AP2 beta2 appendage fragment, R879A mutant.
Experiment [12] can be described thus: yeast V-ATPase proton transport modulators, S. cerevisiae, pHLuorin, HTS validation (AID 504600; in the data active = response above about 15%;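 note: plate controls were DMSO for no effect and reference compound for full effect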). The following applies: S. cerevisiae pHLuorin cytosolic pH, at 10 µM, stronger effect = higher value.
Experiment [13] has as its system anti-desmoglein-3 scFv antibody binding to human DSG3. In words: inhibitors of anti-DSG3 scFv binding to DSG3, pilot screen, biochemical, validation compound set, bead-based, flow cytometry (AID 588368;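 active = binding below the plate cutoff, the plate median minus 3 SD, with a reading above zero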;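 note: signal is the median channel fluorescence of bead-bound GFP antibody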). The conditions noted are these: Protein G beads, DSG3-Fc, scFv-GFP binding, at 10 µM, stronger effect = lower value.
Experiment [14] is described as follows: inhibitors of fungal efflux pumps CDR1, CDR2, MDR1, pilot screen, validation compound set, multiplex, phenotypic (AID 588506;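 active = efflux inhibition above 0.42, the validation set average plus 4 SD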;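 note: Nile Red retained in cells so higher fluorescence means more efflux inhibition; 0 = negative control wells and 1 = enniatin B 25 µM full block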). The following applies: S. cerevisiae pump-expressing triplex, Nile Red efflux flow cytometry; at 10 µM; stronger effect = higher value; the pumps come from Candida albicans.
Experiment [15] has as its target ATP-binding cassette sub-family B member 6 (Homo sapiens) (UniProt Q9NP58). Nature of the experiment: ABCB6 transporter inhibitors, pilot screen, K562-ABCB6 cells, flow cytometry, validation set (AID 588550;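 active = inhibition above the screen-wide mean plus 3 SD, about 51%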;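 note: 0% = DMSO wells and 100% = benzethonium chloride 70 µM positive control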). The conditions noted are these: K562-ABCB6 porphyrin accumulation, 1 h, at 10 µM, stronger effect = higher value.
Experiment [16] in a line: promoters of myeloid differentiation in arrested cells, primary screen, cell-based, GFP/MAC1 double positive, flow cytometry, validation set (AID 588685;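 active = differentiation response of at least 50%, scaled between solvent and reference control, from cells with both markers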;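 note: compound exposure lasts four days before antibody staining and flow analysis; 0% = DMSO wells and 100% = 5 µM fulvestrant positive control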). The conditions noted are these: ER-HoxA9 marrow cells, stronger effect = higher value, normalized: vehicle 0, fulvestrant 100.

Molecules are shown by their SMILES. Inconclusive results are not listed. Activity calls are given as the source filed them.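 Rule for the calls, unless noted: active = aptamer binding inhibition above 30%, about 3 SD of noise from non-fluorescent compounds; inactive = inhibition at or below 30%.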

AP-2 complex subunit beta (Homo sapiens), sequence (P63010 whole entry, looked up, the tested form may be a part, one chain of several): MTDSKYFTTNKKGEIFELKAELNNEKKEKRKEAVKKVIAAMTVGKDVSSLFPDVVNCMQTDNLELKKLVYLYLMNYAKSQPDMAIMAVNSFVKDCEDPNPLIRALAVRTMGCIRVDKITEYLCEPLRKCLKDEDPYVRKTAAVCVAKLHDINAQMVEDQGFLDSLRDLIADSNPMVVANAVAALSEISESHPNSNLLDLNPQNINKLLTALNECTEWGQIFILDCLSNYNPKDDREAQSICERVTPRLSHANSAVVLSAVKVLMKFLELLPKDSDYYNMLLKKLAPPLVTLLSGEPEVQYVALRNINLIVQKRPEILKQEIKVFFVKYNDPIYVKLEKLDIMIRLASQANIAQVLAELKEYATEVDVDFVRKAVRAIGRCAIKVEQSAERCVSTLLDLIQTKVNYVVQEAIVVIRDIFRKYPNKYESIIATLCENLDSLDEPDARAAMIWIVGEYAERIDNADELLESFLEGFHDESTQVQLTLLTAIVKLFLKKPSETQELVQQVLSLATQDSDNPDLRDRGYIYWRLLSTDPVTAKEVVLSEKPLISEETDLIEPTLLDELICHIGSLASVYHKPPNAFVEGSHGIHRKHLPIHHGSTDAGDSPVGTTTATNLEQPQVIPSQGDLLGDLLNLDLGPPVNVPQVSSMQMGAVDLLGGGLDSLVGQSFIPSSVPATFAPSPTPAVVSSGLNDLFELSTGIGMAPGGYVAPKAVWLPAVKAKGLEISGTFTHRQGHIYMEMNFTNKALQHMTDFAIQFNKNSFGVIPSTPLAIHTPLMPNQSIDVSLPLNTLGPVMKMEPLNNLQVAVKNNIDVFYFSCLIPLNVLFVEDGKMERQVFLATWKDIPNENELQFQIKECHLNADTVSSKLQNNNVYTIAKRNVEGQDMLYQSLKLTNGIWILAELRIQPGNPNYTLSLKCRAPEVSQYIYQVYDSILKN
ATP-binding cassette sub-family B member 6 (Homo sapiens), sequence (Q9NP58 whole entry, looked up): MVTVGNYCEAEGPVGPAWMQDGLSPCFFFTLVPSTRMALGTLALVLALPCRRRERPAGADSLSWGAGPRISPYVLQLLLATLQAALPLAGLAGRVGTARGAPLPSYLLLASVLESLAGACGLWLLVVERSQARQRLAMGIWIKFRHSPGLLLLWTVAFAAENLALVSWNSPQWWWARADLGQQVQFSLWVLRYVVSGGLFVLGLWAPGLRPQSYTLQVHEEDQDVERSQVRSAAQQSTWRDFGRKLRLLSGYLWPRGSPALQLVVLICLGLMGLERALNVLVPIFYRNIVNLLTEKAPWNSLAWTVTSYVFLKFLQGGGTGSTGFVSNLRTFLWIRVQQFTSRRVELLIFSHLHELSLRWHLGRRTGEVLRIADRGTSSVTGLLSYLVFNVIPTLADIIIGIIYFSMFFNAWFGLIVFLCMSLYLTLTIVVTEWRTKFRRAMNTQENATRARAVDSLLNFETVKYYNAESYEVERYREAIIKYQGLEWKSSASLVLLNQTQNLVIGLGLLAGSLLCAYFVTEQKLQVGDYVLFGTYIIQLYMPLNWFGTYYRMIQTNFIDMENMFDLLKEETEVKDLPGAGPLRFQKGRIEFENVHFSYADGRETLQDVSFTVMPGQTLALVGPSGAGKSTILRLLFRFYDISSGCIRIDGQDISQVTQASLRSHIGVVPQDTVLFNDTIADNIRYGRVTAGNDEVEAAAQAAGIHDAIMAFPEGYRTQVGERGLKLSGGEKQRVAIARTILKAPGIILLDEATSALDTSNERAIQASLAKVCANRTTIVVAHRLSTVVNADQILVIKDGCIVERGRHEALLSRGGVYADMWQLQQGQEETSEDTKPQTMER

As to `COc1ccc(C(Cl)=C(c2ccc(OC)cc2)c2ccc(OC)cc2)cc1`, the percent of DMSO control GFP in [1] was 102% (inactive). For the same compound, the values for the GFP response vs DMSO in experiment [2] and in experiment [4] were 109% (inactive) and 90.7% (inactive), respectively. Further, in experiment [3], the percent response of DMSO control is 91.9% (inactive). For the same compound, in [5], the GFP response, % of DMSO is 98% (inactive). This compound also yielded a double positive events in experiment [6] of 62.9%. Further, the vesicle binding response in experiment [6] is 934% (inactive). Besides, the values for the inhibition in [7], in experiment [11] and in experiment [15] were -8.75% (inactive), 18.5% (inactive) and 7% (inactive), respectively. Further, the superoxide response (% of plate) in experiment [8] is 95.2% (inactive). Further, the aptamer binding inhibition in experiment [9] was 4% (inactive). Further, the response was 1.32% (inactive) in experiment [10] and -2.47% (inactive) in [12]. In addition, the binding (% of control) in experiment [13] is 95.8% (inactive). In addition, the efflux inhibition (fraction of control) in [14] was 0.18 (inactive). Moreover, the differentiation response in experiment [16] was 6.11% (inactive).
Consider `CN1C(C(=O)Nc2ccccn2)=C(O)c2ccccc2S1(=O)=O`, for which the percent of DMSO control GFP in [1] was 101% (inactive). Also, the GFP response vs DMSO in experiment [2] was 103% (inactive); in experiment [4], 106% (inactive). For the same compound, in experiment [3], the percent response of DMSO control was 86.1% (inactive). Further, the GFP response, % of DMSO in [5] was 97.6% (inactive). The double positive events in experiment [6] came out at 63.2%. In [6], the vesicle binding response was 383% (inactive). Also, the inhibition (commonly the relative decrease from the control value, in per cent) in [7] is -13.9% (inactive); in experiment [11] it was -12.3% (inactive); in experiment [15] it was 26% (inactive). Besides, the superoxide response (% of plate) in experiment [8] is 104% (inactive). The aptamer binding inhibition in [9] is 1% (inactive). Further, the response was -12.3% (inactive) in experiment [10] and -0.85% (inactive) in experiment [12]. Moreover, the binding (% of control) in experiment [13] is 100% (inactive). In experiment [14], the efflux inhibition (fraction of control) was -0.07 (inactive). Besides, in experiment [16], the differentiation response is 14.9% (inactive).
For `COc1ccc(CNC(=O)N[C@H](C(=O)O)C(C)C)cc1OC`, the percent of DMSO control GFP in experiment [1] is 92.6% (inactive). For the same compound, the GFP response vs DMSO in experiment [2] was 119% (inactive); in [4] it was 81.4% (inactive). Besides, the percent response of DMSO control in [3] was 111% (inactive). Besides, in [5], the GFP response, % of DMSO is 89.8% (inactive). Also, the double positive events in [6] is 53.2%. Moreover, the vesicle binding response in experiment [6] is 186% (inactive). Besides, the results for the inhibition in experiment [7], in experiment [11] and in experiment [15] were -9.06% (inactive), -15.3% (inactive) and 3% (inactive), respectively. In addition, in [8], the superoxide response (% of plate) was 112% (inactive). Moreover, the aptamer binding inhibition in experiment [9] was -5% (inactive). Besides, the response in [10] was -4.83% (inactive); in experiment [12], 1.94% (inactive). In experiment [13], the binding (% of control) was 98.1% (inactive). For the same compound, the efflux inhibition (fraction of control) in experiment [14] is 0.3 (inactive). In addition, the differentiation response in [16] was 7.37% (inactive).
For the compound `O=C(CN1C(=O)c2ccccc2C1=O)Nc1cccc([N+](=O)[O-])c1`, the percent of DMSO control GFP in [1] was 103% (inactive). Moreover, the GFP response vs DMSO is 98.7% (inactive) in [2] and 100% (inactive) in experiment [4]. Moreover, in experiment [3], the percent response of DMSO control was 109% (inactive). The GFP response, % of DMSO in experiment [5] was 106% (inactive). Besides, the double positive events in experiment [6] was determined as 61.2%. For the same compound, in [6], the vesicle binding response was 130% (inactive). Besides, the figures for the inhibition in [7], in [11] and in experiment [15] were -18.5% (inactive), 35% (inactive) and 7% (inactive), respectively. Besides, the superoxide response (% of plate) in experiment [8] is 94.2% (inactive). The aptamer binding inhibition in [9] is -3% (inactive). For the same compound, the figures for the response in [10] and in [12] were -3.16% (inactive) and -0.16% (inactive), respectively. The binding (% of control) in [13] is 101% (inactive). Also, the efflux inhibition (fraction of control) in experiment [14] is 0.005 (inactive). Also, the differentiation response in experiment [16] was -10.4% (inactive).

The record behind these values is PubChem BioAssay.
